According to the supplement of paper PMC6522484:
Where a name gives a salt, the structure may show the parent alone. ± gives the standard deviation of the averaged measurements.

Assays:
[1] = system: DLD1; experiment: cell viability (CellTiter-Glo) relative to plate median (fraction of plate median); higher = more viable cells; details: 10 µM, treatment time 24 h
In short: (§1)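 Colorectal cancer cell lines stably transduced with lentiviral TCF/Wnt firefly luciferase reporters (7TFP or TCF4/Wnt) were seeded in 384-well plates. 24 h later they received kinase inhibitor library compounds at a final 10 µM for 24 h. Parallel plates were read for firefly luciferase or CellTiterGlo luminescence on a Tecan F500 reader. Each well's signal was normalised to the plate median (webcellHTS2, additive, no log transformation), and the mean of two independent replicates is reported.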

[2] = system: HCT116; experiment: as above; details: 10 µM; treatment time 24 h; reporter: TCF4/Wnt
In short: as §1

[3] = system: SW480; experiment: as above; details: 10 µM; treatment time 24 h; reporter: 7TFP
In short: as §1

[4] = system: DLD1; experiment: TCF/Wnt firefly luciferase reporter signal relative to plate median (fraction of plate median); higher = higher Wnt reporter signal; details: 10 µM, treatment time 24 h
In short: as §1

[5] = system: HCT116; experiment: as above; details: 10 µM; treatment time 24 h; reporter: TCF4/Wnt
In short: as §1

[6] = system: SW480; experiment: as above; details: 10 µM; treatment time 24 h; reporter: 7TFP
In short: as §1

[7] = system: DLD1; experiment: cell viability (CellTiter-Glo) relative to plate median (fraction of plate median); higher = more viable cells; details: 5 µM; treatment time 24 h; reporter: 7TFP
In short: (§2)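 Values are well luminescence normalised to the plate median, from either a firefly luciferase or a CellTiterGlo readout on parallel plates. The cells, colorectal cancer lines stably transduced with lentiviral 7TFP or TCF4/Wnt firefly luciferase reporters, were treated with library compounds at a final 5 µM for 24 h. The mean of two independent replicates is listed.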

[8] = system: HCT116; experiment: as above; details: 5 µM; treatment time 24 h; reporter: TCF4/Wnt
In short: as §2

[9] = system: SW480; experiment: as above; details: 5 µM; treatment time 24 h; reporter: 7TFP
In short: as §2

[10] = system: DLD1; experiment: TCF/Wnt firefly luciferase reporter signal relative to plate median (fraction of plate median); higher = higher Wnt reporter signal; details: 5 µM; treatment time 24 h; reporter: 7TFP
In short: as §2

[11] = system: SW480; experiment: as above; details: 5 µM; treatment time 24 h; reporter: 7TFP
In short: as §2

Row | Compound | cell viability ([1]; reporter: 7TFP) | cell viability ([1]; reporter: TCF4/Wnt) | cell viability [2] | cell viability [3] | TCF/Wnt firefly luciferase reporter signal ([4]; reporter: 7TFP) | TCF/Wnt firefly luciferase reporter signal ([4]; reporter: TCF4/Wnt) | TCF/Wnt firefly luciferase reporter signal [5] | TCF/Wnt firefly luciferase reporter signal [6] | cell viability [7] | cell viability [8] | cell viability [9] | TCF/Wnt firefly luciferase reporter signal [10] | TCF/Wnt firefly luciferase reporter signal [11]
1 | Nc1nc(Nc2ccc(S(N)(=O)=O)cc2)nn1C(=O)c1c(F)cccc1F | 1.01 ± 0.14 | 1.05 ± 0.076 | 0.71 ± 0.11 | 1.24 ± 0.071 | 0.811 ± 0.057 | 1.59 ± 0.69 | 0.284 ± 0.018 | 1.09 ± 0.13 | – | – | – | – | –
2 | CNC(=O)c1ccccc1Sc1ccc2c(/C=C/c3ccccn3)n[nH]c2c1 [Axitinib] | 0.9855 ± 0.0021 | 1 ± 0.052 | 0.965 ± 0.0028 | 0.906 ± 0.051 | 1.7 ± 0.057 | 1.97 ± 0.33 | 1.53 ± 0.89 | 1.36 ± 0.92 | – | – | – | – | –
3 | COc1cc(Nc2ncc(F)c(Nc3ccc4c(n3)NC(=O)C(C)(C)O4)n2)cc(OC)c1OC | 1.1 ± 0.17 | 0.982 ± 0.054 | 1.11 ± 0.12 | 1.01 ± 0.037 | 1.05 ± 0.13 | 0.941 ± 0.044 | 1.24 ± 0.2 | 0.914 ± 0.57 | – | – | – | – | –
4 | Oc1c2ccccc2c2c3c(cccc13)N=N2 | 1.06 ± 0.099 | 1.01 ± 0.016 | 1.12 ± 0.021 | 0.931 ± 0.016 | 1.07 ± 0.14 | 1.18 ± 0.014 | 1.34 ± 0.23 | 1.06 ± 0.021 | – | – | – | – | –
5 | CC(C)n1nc(-c2ccc3oc(N)nc3c2)c2c(N)ncnc21 | 0.832 ± 0.15 | 0.916 ± 0.016 | 0.624 ± 0.1 | 1.04 ± 0.072 | 0.341 ± 0.062 | 0.509 ± 0.071 | 0.569 ± 0.26 | 0.704 ± 0.15 | – | – | – | – | –
6 | Cc1cnc(Nc2ccc(OCCN3CCCC3)cc2)nc1Nc1cccc(S(=O)(=O)NC(C)(C)C)c1 | 1.07 ± 0.064 | 1.14 ± 0.16 | 1.14 | 0.871 ± 0.04 | 1.2 ± 0.26 | 1.14 ± 0.18 | 1.31 ± 0.22 | 1.06 ± 0.078 | – | – | – | – | –
7 | CC(C)c1cnn2c(NCc3ccccc3)cc(NCCCCCCN)nc12 | 1 ± 0.067 | 0.969 ± 0.073 | 1 ± 0.055 | 0.921 ± 0.041 | 1.27 ± 0.11 | 1.52 ± 0.028 | 0.988 ± 0.14 | 1.2 ± 0.17 | – | – | – | – | –
8 | C=CC(=O)Nc1cccc(Sc2nc(Nc3ccc(N4CCN(C)CC4)cc3)ncc2Cl)c1 | 1.1 ± 0.035 | 1.02 ± 0.15 | 1.02 | 1.195 ± 0.0071 | 1.79 ± 0.25 | 1.15 ± 0.22 | 1.64 ± 0.67 | 1.32 ± 0.58 | – | – | – | – | –
9 | CN(C)Cc1cccc(N=C(c2ccccc2)c2c(O)[nH]c3cc(C(=O)N(C)C)ccc23)c1 | 1.13 ± 0.057 | 0.947 ± 0.0014 | 1.13 ± 0.099 | 1.19 ± 0.035 | 0.966 ± 0.12 | 0.85 ± 0.061 | 1.11 ± 0.16 | 1.11 ± 0.014 | – | – | – | – | –
10 | O=C(Nc1cccc(Cl)c1)Nc1ncc(CCNc2ncnc3ccsc23)s1 | 0.87 ± 0.023 | 0.8545 ± 0.0064 | 0.947 ± 0.03 | 0.922 ± 0.012 | 0.743 ± 0.15 | 0.952 ± 0.029 | 1.45 | 0.82 ± 0.061 | – | – | – | – | –
11 | O=C1NC(=O)/C(=C/c2ccc3nccc(-c4ccncc4)c3c2)S1 | 0.973 ± 0.038 | 1.07 ± 0.071 | 0.597 ± 0.061 | 1.02 ± 0.13 | 0.312 ± 0.018 | 0.564 ± 0.29 | 0.417 ± 0.25 | 0.572 ± 0.07 | – | – | – | – | –
12 | CN1CCN(CCOc2cc(OC3CCOCC3)c3c(Nc4c(Cl)ccc5c4OCO5)ncnc3c2)CC1 [Saracatinib (AZD0530)] | 0.936 ± 0.048 | 0.874 ± 0.066 | 0.968 ± 0.0042 | 1.03 ± 0.047 | 0.824 ± 0.12 | 0.879 ± 0.036 | 0.799 ± 0.25 | 0.613 ± 0.32 | – | – | – | – | –
13 | CN(C)Cc1cccc(N/C(=C2\C(=O)Nc3cc(C(N)=O)ccc32)c2ccccc2)c1 | 1.15 ± 0.13 | 1.09 ± 0.057 | 1.09 ± 0.028 | 1.085 ± 0.0071 | 0.977 ± 0.23 | 0.982 ± 0.12 | 1.05 ± 0.095 | 1.14 ± 0.035 | – | – | – | – | –
14 | CCc1cc(Nc2nccc(-c3c(-c4ccc(OC)c(C(=O)Nc5c(F)cccc5F)c4)nc4ccccn34)n2)c(OC)cc1N1CCC(N2CCN(S(C)(=O)=O)CC2)CC1 | 0.925 ± 0.059 | 0.995 ± 0.12 | 1.1 ± 0.028 | 0.974 ± 0.066 | 0.939 ± 0.035 | 0.977 ± 0.047 | 1.25 ± 0.05 | 1.24 ± 0.085 | – | – | – | – | –
15 | O=C1NCCc2[nH]c(-c3ccncc3)cc21 | 1.03 ± 0.14 | 1.03 ± 0.054 | 0.665 ± 0.14 | 1.24 ± 0.11 | 0.612 ± 0.054 | 0.44 ± 0.11 | 0.222 ± 0.0085 | 0.829 ± 0.023 | – | – | – | – | –
16 | COc1cc2c(N3CCN(C(=O)Nc4ccc(OC(C)C)cc4)CC3)ncnc2cc1OCCCN1CCCCC1 [Tandutinib (MLN518)] | 1.09 ± 0.05 | 1.1 ± 0.085 | 1.09 ± 0.028 | 1.11 | 0.956 ± 0.12 | 1.03 ± 0.028 | 1.08 ± 0.035 | 1.33 ± 0.05 | – | – | – | – | –
17 | Cc1ccc(NC(=O)c2ccc(CN3CCN(C)CC3)cc2)cc1Nc1nccc(-c2cccnc2)n1 [Imatinib Mesylate] | 0.9835 ± 0.0064 | 0.907 ± 0.17 | 0.91 ± 0.024 | 0.984 ± 0.066 | 2.07 ± 0.14 | 1.51 ± 0.4 | 1.32 ± 0.47 | 1.73 ± 0.15 | – | – | – | – | –
18 | Cc1cccc(C(=O)O)c1O | – | – | – | – | – | – | – | – | 1.02 ± 0.039 | 0.934 ± 0.078 | 0.96 ± 0.0099 | 0.869 ± 0.12 | 0.922 ± 0.059
